HSF-1 act = increases HSF-1 driven luciferase reporter signal | NIH3T3-HGL HSF-1 luciferase reporter, MG132, 8 h; 100% = twice DMSO control signal | activation, % at 9 µM | 1.7% of 300,000 active;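 active = mean replicate activation of at least 50% with a set share of replicates each reaching 50%; inconclusive = only one of those two conditions met; inactive = mean below 50% and too few replicates reaching it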;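 also: 0% = median of the neutral control wells and 100% = twice that signal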
esBAF inh = blocks esBAF chromatin remodeling in mouse ES cells; Bmi1-luciferase knock-in reporter, 24 h; 100% = twice the neutral-well signal; reporter increase, % at 12.5 µM; 2% of 350,000 active; in the data active = activation above about 40%; inconclusive = no clear call, values can overlap the other calls;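 also: 0% = median of the plate's neutral control wells and 100% = double that signal; a rise in the Bmi1 reporter signal indicates esBAF inhibition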
HSF1 inh = HSF1 inhibition. NIH3T3-HGL HSE-luciferase, MG132-induced, luminescence 8 h; stronger effect = lower value. activity change, negative = inhibition, % at 7.5 µM (by protocol). 0.77% of 300,000 active. AID 2098;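 active = more than half of replicate wells show activity change below -50%, luminescence cut by over half; inconclusive = some wells, but at most half, below -50%; inactive = no replicate well below -50%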;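 also: luciferase reports HSF-1 transcriptional activity via heat shock element; 0% = median of DMSO wells and -100% = zero luminescence signal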
MITF TRPM1 HTS = MITF TRPM1 promoter activation in melanoma cells. SK-MEL-5 TRPM1-promoter luciferase, 24 h; % of positive control, neutral wells = 0. activation, % at 12.5 µM. 0.75% of 300,000 active. AID 588334;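 active = mean activation of at least 80% with every replicate also reaching 80%; inconclusive = mean reaches 80% but some replicate falls short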;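 also: 0% = neutral control wells and 100% = parthenolide positive control wells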
Wnt bcat act = Wnt/beta-catenin pathway activation; Wnt/beta-catenin reporter cell assay, activator, plate reader; 1.2% of 300,000 active; activation, % at 9.35 µM; in the data active = activation above about 30%, passing the limit was not always enough; inconclusive = no clear call, values can overlap the other calls;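 also: 0% = neutral control wells and 100% = positive control wells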
Numbers without * were called inactive; ? = inconclusive; . = not tested or not shown. This is a sample that favours compounds with a hit; in the whole collection about 3.8% have one here.

SMILES	HSF-1 act	esBAF inh	HSF1 inh	MITF TRPM1 HTS	Wnt bcat act
Cc1ccnc(NC(=O)CNC(=O)c2sc3ccccc3c2Cl)c1	-5.8	52.1*	-11.8	85.1*	12.0
CC(C)(C)c1ccc(C(=O)Nc2ccc(F)cc2)s1	78.5*	.	34.4	90.9*	5.4
COc1ccc(/C=C/C(=O)Nc2ccc3c(c2)CCC3)cc1OC	37.1	47.3*	34.4	28.6	.
Cc1ccc(F)cc1NC(=O)c1ccc(OCC2CCCO2)cc1 (stereo unspecified)	.	46.6*	.	44.3	-5.0
CNC[C@@H]1Oc2ncc(C#Cc3ccccc3F)cc2C(=O)N([C@@H](C)CO)C[C@@H]1C	.	-3.8	.	.	.
Cc1ccc(OCc2ccc(-c3ccccc3)cc2)c([N+](=O)[O-])n1	23.2	.	15.5	44.2	7.8
Oc1ccccc1C1=Nc2nc3ccccc3n2C(c2ccccc2)C1 (stereo unspecified)	48.1	48.8*	25.5	66.6	.
Cc1ccc(S(=O)(=O)N(C)C[C@H]2Oc3ccc(NS(=O)(=O)c4cn(C)cn4)cc3CC(=O)N([C@@H](C)CO)C[C@@H]2C)cc1	.	1.4	.	.	.
COc1ccccc1C1C(C#N)=C(N)N(N(C)C)C2=C1C(=O)CC(C)(C)C2 (stereo unspecified)	-1.7	-0.8	0.0	-3.6	40.3*
Cc1cc(-c2nnc(CCC(=O)N(C)CCc3ccccc3)o2)no1	-41.4	6.7	-26.8	8.3	24.1
CCC(=O)N[C@@H]1CC[C@H](CCn2cc(C3CC3)nn2)O[C@@H]1CO	.	-4.5	.	.	.
O=C(C[C@H]1CC[C@@H](NS(=O)(=O)c2ccccc2F)[C@H](CO)O1)NCCCN1CCOCC1	.	-2.4	.	.	.
CCOC(=O)c1nn(-c2ccc(Cl)cc2)cc1O	17.1	64.8*	23.0	101.3*	?
Cc1ccc(NC(=O)N2CCc3ccccc3C2)cc1C	-2.5	60.8*	8.3	95.1*	?
CC(C)NC(=O)N[C@@H]1CC[C@@H](CCNC(=O)C2CCCC2)O[C@@H]1CO	.	-4.1	.	.	.
CCOc1ccc(NC(=O)c2nsc(Cl)c2Cl)cc1	21.3	38.1	6.2	66.7	53.7*
COc1ccccc1NC(=O)Nc1nc(CC(=O)N2CCN(c3ccccc3)CC2)cs1	61.6*	5.8	33.9	1.6	-9.1
COC(=O)c1ccc(COn2nnc3ccccc32)cc1	59.1*	30.8	40.7	63.7	13.0
O=C(c1ccc2oc(CCCc3ccccc3)nc2c1)N1CCCC1	86.8*	70.9*	46.0	64.0	34.7*
CCOC(=O)/C=C/C(=O)N1CCc2ccccc21	84.2*	-4.0	62.3	.	.
Cc1ccc(-c2nnc(-c3cc(C)on3)o2)cc1	45.5	-7.2	27.8	48.6	49.1*
COCCNC(=O)[C@@H]1[C@@H](CO)[C@@H]2Cn3c(ccc(-c4ccccc4)c3=O)[C@H]1N2C(=O)NC(C)C	.	2.5	.	.	.
CO[C@H]1CN(C)C(=O)c2cc(NC(=O)C3CCC3)ccc2OC[C@@H](C)N(C(=O)CN(C)C)C[C@H]1C	.	2.9	.	.	.
c1ccc(-c2nc(NCC3CCCO3)c3oc4ccccc4c3n2)cc1 (stereo unspecified)	9.0	1.3	9.2	-7.6	.
CCCN(C)C[C@H]1OCc2ccccc2-c2ccccc2C(=O)N([C@@H](C)CO)C[C@H]1C	.	-1.3	.	.	.
SMILES	HSF-1 act	esBAF inh	HSF1 inh	MITF TRPM1 HTS	Wnt bcat act
CCN(CC)CCN(C(=O)C1=COCCO1)c1nc2ccc(C)cc2s1	53.2*	-4.4	23.7	16.4	1.2
Cc1ccc(-c2cn3nc(C)c(C)nc3n2)cc1	11.0	-73.6	-10.8	-62.5	.
Cc1ccc(-c2noc(-c3ccccc3C(=O)N3CCCC3)n2)cc1	-5.5	38.4	-11.1	6.1	.
Cc1cccc(OCC(=O)Nc2ccc(N3CCN(S(C)(=O)=O)CC3)cc2)c1C	56.6*	-3.6	18.9	.	-3.3
N#CC1=C(N)Oc2n[nH]c(-c3ccc(F)cc3)c2C1c1ccncc1 (stereo unspecified)	66.8*	.	32.1	-5.8	.
COc1ccc(S(=O)(=O)N[C@H]2C=C[C@H](CC(=O)NCc3ccccc3F)O[C@H]2CO)cc1	.	3.3	.	.	.
O=C(N[C@H]1C=C[C@@H](CC(=O)N2CCc3ccccc3C2)O[C@H]1CO)C1CC1	.	-0.7	.	.	.
COc1ccc2oc(C(=O)N3CCN(S(=O)(=O)c4ccc(F)cc4)CC3)c(C)c2c1	.	-0.4	.	10.6	-1.3
COc1c(O)cnn(-c2ccccc2)c1=O	-5.8	.	5.9	.	0.6
O=C(CSc1cccs1)Nc1ccc(Cl)cc1	65.5*	.	38.8	77.5	17.4
O=c1[nH]c(CSc2ccccn2)nc2c1oc1ccccc12	108.2*	.	47.6	-9.3	12.6
CC(C)(C)c1ccc(OCc2ccc(C(=O)N3CCOCC3)o2)cc1	58.1*	33.8	20.7	54.7	27.7
O=C(Nc1nnc(Cc2ccc(Cl)cc2)s1)c1cccs1	8.9	28.6	5.1	.	.
C=CCn1c(=O)c(C(=O)Nc2ccccc2S(N)(=O)=O)c(O)c2ccccc21	16.6	64.6*	-7.5	72.3	6.5
O=C(C[C@@H]1CC[C@H]2[C@@H](COC[C@@H](O)CN2Cc2cc(F)cc(F)c2)O1)NC1CCCC1	.	-1.8	.	.	.
O=C(C[C@@H]1CC[C@H](NC(=O)Cc2cccnc2)[C@H](CO)O1)Nc1ccc(-c2ccccc2)cc1	.	-1.4	.	.	.
C[C@@H]1CN([C@H](C)CO)C(=O)Cc2cc(NC(=O)NC3CCCCC3)ccc2O[C@@H]1CN(C)Cc1ccc(-c2ccccc2)cc1	.	-0.7	.	.	.
O=C(CCl)N1CCCC1c1ccc2c(c1)OCCO2 (stereo unspecified)	-62.0	?	-63.0*	-88.4	-0.7
CCCC1=Nc2cc(C(=O)NCCCN3CCN(C)CC3)ccc2Sc2ccccc21	-62.2	-4.5	-50.5*	2.3	-5.1
CC(=O)Nc1ccc2c(c1)ncn2-c1ccc(C)cc1	.	.	.	39.0	42.5*
C[C@@H]1CCCCO[C@H](CN(C)C(=O)CCCN(C)C)[C@H](C)CN([C@@H](C)CO)C(=O)c2cc(NC(=O)NC3CCCCC3)ccc2O1	.	3.1	.	.	.
Cc1sc2nc3n(c(=O)c2c1C)CCCCC3	11.4	13.9	4.4	13.5	.
Cc1c(C(=O)NCc2ccccn2)oc2ccc(Br)cc12	47.0	53.8*	24.2	96.7*	12.1
Cc1noc(C)c1NC(=O)N(C)C[C@H]1Oc2c(NC(=O)Nc3cccc4ccccc34)cccc2C(=O)N([C@H](C)CO)C[C@H]1C	.	-0.9	.	.	.
CCC(=O)Nc1ccc2c(c1)Cc1cc([N+](=O)[O-])ccc1-2	.	80.8*	.	92.8*	48.2*
SMILES	HSF-1 act	esBAF inh	HSF1 inh	MITF TRPM1 HTS	Wnt bcat act
O=C(NC(=S)N(CCO)Cc1ccccc1)c1ccc(S(=O)(=O)N2CCCC2)cc1	-0.8	.	-3.2	-1.3	45.1*
CCC(C)c1ccc(NC(=O)C2CC3CCC2C3)cc1 (stereo unspecified)	42.2	.	13.4	.	26.0
O=C(NCCCn1cccn1)c1cc(COc2ccccc2)on1	.	81.6*	.	.	?
Nc1c(-c2ccc(Cl)cc2)cnc2ncnn12	-10.8	-3.8	-1.6	-8.1	-0.6
COc1ccc(-c2nc(CS(=O)CC(=O)NC3CCC(C)CC3)c(C)o2)cc1OC (stereo unspecified)	-5.8	77.3*	-6.4	44.6	12.2
COc1ccc2c(c1)Cc1sc(NC(=O)c3ccco3)nc1-2	76.5*	46.0*	41.7	65.4	.
O=C(CCS(=O)(=O)c1ccccc1)Nc1ccccn1	58.7*	9.1	16.7	-4.3	1.7

Screening results (PubChem BioAssay)
